Laboratory results published in the supplement of paper PMC10646978.
± gives the standard deviation.

What was measured:
Conditions in all cases: modulator concentration 10 µM
[1] = system: RAW-Dual (murine macrophage reporter line); assay: NF-kB reporter (SEAP) activity fold change vs agonist alone; higher = enhanced NF-kB activity
Outline: (§1)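 In 384-well plates holding 50 000 RAW-Dual murine macrophage reporter cells per well, compound at 10 μM final was pre-incubated for 1 hour at 37 °C, after which a PRR agonist was added overnight. Supernatant SEAP read with QUANTI-Blue at 620 nm absorbance reported NF-κB, and Lucia luciferase read with QUANTI-Luc luminescence reported IRF. Fold change values come from dividing each reporter signal by the mean of agonist-only control wells on the same plate, averaged over replicate plates with propagated errors.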

[2] = system: RAW-Dual (murine macrophage reporter line); assay: IRF reporter (Lucia luciferase) activity fold change vs agonist alone; higher = enhanced IRF activity
Outline: as §1

[3] = system: RAW-Dual (murine macrophage reporter line); assay: viability score (confluency relative to resting cells, overnight) (fraction); higher = more viable, active = viable (0.7 or more)
Outline: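 RAW-Dual macrophages in 384-well plates were exposed overnight to compound at 10 μM final. Confluency was imaged with IncuCyte, and two confluency masks were generated with IncuCyte software over all imaged wells. The viability score is confluency expressed relative to resting cells. Compounds were called viable if both masks exceeded 70% of resting cells.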

[4] = agonist: CpG ODN 1826 0.5 ug/mL

Compound | NF-kB reporter [1, 4] | NF-kB reporter ([1]; agonist: LPS 0.1 ug/mL) | NF-kB reporter ([1]; agonist: MPLA […]) | IRF reporter ([2]; agonist: 3'3'-cGAMP 10 ug/mL) | IRF reporter ([2]; agonist: LPS 0.1 ug/mL) | IRF reporter ([2]; agonist: MPLA […]) | viability score [3]
CC1(C)C(=O)C2CC3(O)C4=CC(=O)OC(c5ccoc5)C4(C)CCC3C(C)(C2=O)C1CC(=O)O (centres undefined) | 0.99 ± 0.056 | 1.04 ± 0.064 | 1.01 ± 0.081 | 0.997 ± 0.035 | 1.51 ± 0.13 | 1.25 ± 0.14 | 0.996 (active)
Oc1cc(O)c2c(c1)OC(c1ccc(O)c(O)c1)C(O)C2 (centres undefined) | 0.936 ± 0.098 | 0.859 ± 0.087 | 1.05 ± 0.1 | 0.891 ± 0.028 | 1.13 ± 0.17 | 1.29 ± 0.32 | 1.06 (active)
Cc1noc(C)c1CN1CCC(C(F)(F)F)CC1.Cl | 0.908 ± 0.048 | 0.947 ± 0.081 | 1.1 ± 0.066 | 1.09 ± 0.072 | 1.32 ± 0.29 | 1.6 ± 0.52 | 0.937 (active)
N=C(N)Nc1nc(-c2ccccc2)c(-c2ccccc2)s1 | 0.98 ± 0.2 | 1.23 ± 0.18 | 1.29 ± 0.1 | 1.27 ± 0.06 | 1.26 ± 0.22 | 1.33 ± 0.19 | 1 (active)
Cc1nnc(NN=Cc2ccc(O)c([N+](=O)[O-])c2)[nH]c1=O | 1.07 ± 0.14 | 1.01 ± 0.097 | 1.03 ± 0.035 | 0.98 ± 0.045 | 0.979 ± 0.14 | 1.01 ± 0.25 | 0.992 (active)
O=C(c1ccc(I)cc1)N(C1CCCCC1)C1CCCCC1 | 0.976 ± 0.1 | 1.03 ± 0.099 | 1.09 ± 0.056 | 0.832 ± 0.044 | 1.02 ± 0.13 | 1.18 ± 0.3 | 0.997 (active)
CN1CCN(C2=Nc3ccccc3Oc3ccc(Cl)cc32)CC1 [Prestw-132] | 1.08 ± 0.22 | 0.804 ± 0.09 | 0.812 ± 0.079 | 0.944 ± 0.054 | 1.08 ± 0.18 | 0.961 ± 0.18 | 1.03 (active)
Cc1cc(=O)nc(SCCc2ccccc2)[nH]1 | 1.13 ± 0.11 | 1.27 ± 0.082 | 1.15 ± 0.041 | 0.952 ± 0.079 | 1.06 ± 0.053 | 1.2 ± 0.091 | 0.687 (inactive)
CCOC(=O)C1=C(C)N(c2ccc(OC)cc2)C(=O)C1=Cc1ccc(C(=O)O)cc1 | 0.751 ± 0.13 | 1.12 ± 0.087 | 0.984 ± 0.076 | 0.642 ± 0.022 | 1.32 ± 0.16 | 1.39 ± 0.15 | 0.997 (active)
O=c1oc2c3c4c(cc2cc1-c1nnc(-c2ccccc2)o1)CCCN4CCC3 | 1.01 ± 0.12 | 1.04 ± 0.1 | 0.98 ± 0.058 | 1.02 ± 0.058 | 1.41 ± 0.17 | 1.04 ± 0.069 | 1.01 (active)
Cc1cccc(C(=O)NC2CCC(F)(F)CC2)c1 | 1.07 ± 0.068 | 0.934 ± 0.082 | 1.03 ± 0.058 | 0.823 ± 0.034 | 1.1 ± 0.058 | 0.99 ± 0.2 | 1 (active)
CC#CCn1c(N2CCC[C@@H](N)C2)nc2c1c(=O)n(Cc1nc(C)c3ccccc3n1)c(=O)n2C | 1.05 ± 0.14 | 1.13 ± 0.22 | 1.02 ± 0.064 | 0.944 ± 0.035 | 1.34 ± 0.38 | 1.14 ± 0.16 | 1.01 (active)
CNc1ccc([N+](=O)[O-])cc1-n1cnc(-c2ccc([N+](=O)[O-])cc2)c1 | 0.853 ± 0.068 | 0.807 ± 0.038 | 1.37 ± 0.12 | 1.02 ± 0.046 | 1.41 ± 0.082 | 1.58 ± 0.15 | 1.02 (active)
C=CCc1ccccc1OCC(O)CNC(C)C.Cl (centres undefined) | 1 ± 0.24 | 0.957 ± 0.14 | 1.06 ± 0.072 | 0.809 ± 0.029 | 1.16 ± 0.24 | 1.07 ± 0.14 | 0.978 (active)
OC(C(=NN=C(c1ccccc1)C(O)c1ccccc1)c1ccccc1)c1ccccc1 (centres undefined) | 0.662 ± 0.072 | 1.14 ± 0.072 | 1.03 ± 0.063 | 1.14 ± 0.038 | 1.48 ± 0.11 | 1.45 ± 0.19 | 0.974 (active)
Brc1ccc(C(Cc2ccccc2)Nc2ccccn2)cc1 (centres undefined) | 0.255 ± 0.014 | 1.07 ± 0.071 | 0.929 ± 0.084 | 1.27 ± 0.042 | 1.75 ± 0.12 | 1.28 ± 0.12 | 0.959 (active)
O=C(NCCCOc1cccc2cccnc12)c1cnccn1 | 1.03 ± 0.059 | 0.979 ± 0.094 | 0.998 ± 0.035 | 0.95 ± 0.036 | 1.01 ± 0.052 | 0.99 ± 0.1 | 1 (active)
Cc1cncc(CN2CCC(=C3c4ccc(Cl)cc4CCc4cccnc43)CC2)c1.O=C(O)/C=C/C(=O)O | 1.46 ± 0.14 | 1.19 ± 0.096 | 1.73 ± 0.23 | 0.931 ± 0.097 | 0.799 ± 0.092 | 1.29 ± 0.16 | 1 (active)
CNC(C)CCC=C(C)C.CNC(C)CCC=C(C)C (centres undefined) [Prestw-1023] | 1.07 ± 0.082 | 0.976 ± 0.12 | 1.01 ± 0.16 | 1 ± 0.047 | 1.17 ± 0.16 | 1.23 ± 0.28 | 1.04 (active)
CCN(CC)CCNC(=O)c1c(C)[nH]c(/C=C2\C(=O)Nc3ccc(F)cc32)c1C | 0.102 ± 0.0079 | 0.192 ± 0.015 | 0.475 ± 0.031 | 0.0578 ± 0.003 | 0.0794 ± 0.014 | 0.0928 ± 0.022 | 0.359 (inactive)
O=C(O)c1ccccc1 | 1.07 ± 0.21 | 1.24 ± 0.38 | 0.974 ± 0.089 | 0.933 ± 0.029 | 1.46 ± 0.34 | 1.33 ± 0.1 | 0.998 (active)
O=S1(=O)N=C(Oc2ccc3ccccc3c2)c2ccccc21 | 0.889 ± 0.15 | 1.23 ± 0.1 | 1.22 ± 0.21 | 0.91 ± 0.063 | 0.942 ± 0.14 | 0.991 ± 0.11 | 0.992 (active)
Cn1nccc1C(=O)N1CCC(O)(C(F)(F)F)CC1 | 1.22 ± 0.29 | 0.996 ± 0.082 | 1.01 ± 0.078 | 0.92 ± 0.033 | 1.14 ± 0.13 | 1.3 ± 0.19 | 0.997 (active)
CCCCOc1ccc(OCCCN2CCOCC2)cc1.Cl | 1.2 ± 0.09 | 1.27 ± 0.16 | 1.25 ± 0.1 | 0.643 ± 0.054 | 0.852 ± 0.051 | 0.836 ± 0.071 | 0.981 (active)
CCNc1cc(C)nc(Nc2ccc(NC(=O)c3ccc(OC)c(OC)c3)cc2)n1 | 0.118 ± 0.0094 | 1.32 ± 0.11 | 1.74 ± 0.17 | 0.72 ± 0.023 | 1.19 ± 0.18 | 1.29 ± 0.27 | 0.977 (active)
COc1ccc(CNC2CCCc3ccccc32)cc1OC (centres undefined) | 0.648 ± 0.24 | 1.1 ± 0.09 | 0.981 ± 0.11 | 0.713 ± 0.026 | 1.12 ± 0.14 | 1.5 ± 0.29 | 0.508 (inactive)
CCOC(=O)c1ccc(-c2ccc(C=C(C#N)C(=O)Nc3ccc(F)cc3)o2)cc1 | 0.979 ± 0.09 | 1.08 ± 0.063 | 1.05 ± 0.068 | 0.929 ± 0.042 | 1.29 ± 0.25 | 1.06 ± 0.14 | 1.01 (active)
